Assay outcomes from PubChem.
Sampled rows, rich in hits. Any-hit rate of the full collection: about 1.1%.
TrxR1 inh: rat TrxR1 inhibition; Potency, µM (titrated, usually from 114 µM), usual class: inhibitors; hit rate 1% among 390,000; recombinant rTrxR1, NADPH fluorescence consumption, selenite substrate; also: nearly all actives have a fitted effect of over 65% in size
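Rat TrxR1 (90 nM in the dispensed reagent) was pre-reduced with 400 uM NADPH for 5 min at room temperature, then incubated with compound for 15 min. After 400 uM selenite was added, NADPH fluorescence (Ex 340/Em 450 nm) was followed for 8 min.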
RGS4 inh: blocks human RGS4-accelerated GTP hydrolysis. P49798. Transcreener GDP fluorescence polarization, RGS4-accelerated GTP hydrolysis. Potency, µM (titrated, usually from 114 µM), actives largely listed as inhibitors. hit rate 0.039% among 390,000. AID 504845; also: nearly all actives have a fitted effect of over 75% in size
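MLSMR compounds (23 nl, pin-transferred) preincubated 10 min at room temperature with a 500nM (2x) first reagent, then RGS4 at 900nM (2x) plus Transcreener GDP mix added; fluorescence polarization (620/688 nm) read before and after 90 min at 30 °C.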
TrxR1 substrate: substrates of rat thioredoxin reductase 1 | purified TrxR1 substrate turnover, NADPH consumption readout | Potency, µM (top dose mostly 114 µM) | hit rate 0.01% among 390,000; also: nearly all actives have a fitted effect of over 50% in size
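Rat TrxR1, dispensed at 90 nM, was prereduced with 400 uM NADPH (final) for 5 min at ~22 deg C, then incubated with compound 15 min before 400 uM selenite. A first-read NADPH fluorescence drop versus no-compound background flagged substrates.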
mIDH1 inhibitor: blocks human mutant IDH1 R132H enzyme; hit rate 0.093% among 390,000; Potency, µM (titrated, usually from 76.6 µM), actives largely listed as inhibitors; O75874; AID 602179; IDH1-R132H enzyme, NADPH consumption, diaphorase/resazurin fluorescence; also: nearly all actives have a fitted effect of over 65% in size
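IDH1-R132H (0.5 ug/mL dispensed) in pH 7.5 Tris buffer was preincubated 30 min with compound, then given a substrate mix of 0.016 mM NADPH and 2 mM alpha-KG for 80 min at room temperature; remaining NADPH was read by diaphorase/resazurin fluorescence.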
Eya2 phos inh: Eya2 (human) phosphatase inhibition; hit rate 0.006% among 330,000; Potency, µM (titrated, usually from 76.9 µM), usual class: inhibitors; O00167; recombinant Eya2, OMFP fluorescence dephosphorylation (OMFP is methylfluorescein phosphate)
Target sequence (O00167 whole entry, looked up): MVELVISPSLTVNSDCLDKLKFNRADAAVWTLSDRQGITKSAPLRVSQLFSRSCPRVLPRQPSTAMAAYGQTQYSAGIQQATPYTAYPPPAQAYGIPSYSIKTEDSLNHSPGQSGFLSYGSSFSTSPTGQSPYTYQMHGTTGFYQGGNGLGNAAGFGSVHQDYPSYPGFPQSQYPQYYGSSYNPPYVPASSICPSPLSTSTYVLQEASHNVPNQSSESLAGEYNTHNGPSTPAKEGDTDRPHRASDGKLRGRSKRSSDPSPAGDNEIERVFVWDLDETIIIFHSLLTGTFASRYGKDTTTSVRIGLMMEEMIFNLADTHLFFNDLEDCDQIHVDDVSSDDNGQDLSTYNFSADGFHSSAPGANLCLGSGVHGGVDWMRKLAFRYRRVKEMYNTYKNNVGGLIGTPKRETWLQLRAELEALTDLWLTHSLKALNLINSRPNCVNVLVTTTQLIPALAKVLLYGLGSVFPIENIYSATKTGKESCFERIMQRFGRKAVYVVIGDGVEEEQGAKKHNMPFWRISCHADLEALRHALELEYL
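Eya2 (0.2 uM) preincubated 10 min at ambient with compound, then OMFP substrate added at 50 uM; 10 min reaction in 50 mM HEPES pH 7.5, 50 mM NaCl, 5 uM MgCl2, 0.05% BSA, 1 mM DTT. Fluorescence read at Ex 485/Em 525 nm.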
Of the large screens only hits and unclear results are named; the others gave an inactive call; ! = a repeat was not active. Calls follow the shape of the dose curve; as a rule, active = well fitted curve in the direction sought with a large enough effect; inconclusive = small, poorly fitted or top-dose-only effect, or another doubt; inactive = no such curve, though single readings can be large; an effect the other way counts as inactive or inconclusive.

CCOC(=O)c1cc(CC)sc1NC(=O)CN1CCN(C(=O)c2ccco2)CC1	TrxR1 inh 35µM, RGS4 inh inconclusive
Cc1ccc(NC(=O)c2sc3nc[nH]c(=O)c3c2C)cc1Cl	none (no result: Eya2 phos inh)
Oc1c(CN2CCOCC2)cc(CN2CCOCC2)c(O)c1O	none (no result: Eya2 phos inh)
NS(=O)(=O)C#Cc1ccccc1	TrxR1 inh 4.7µM (no result: mIDH1 inhibitor)
O=S(=O)(c1ccc2nnn(O)c2c1)N1CCCCC1	none
CCOC(=O)c1[nH]c2ccccc2c1NC(=O)c1ccc(S(=O)(=O)N(C)C)cc1	none
CCC(=O)N1N=C(c2cccs2)CC1c1ccc(C)cc1 (stereo unspecified)	RGS4 inh inconclusive
CCC[C@@H]1Cc2ccccc2N1C(C)=O	none
c1ccc2c(c1)ncc1cccn12	none
COc1cc2c(cc1NC(=O)CSc1nnc(Cc3cccs3)n1Cc1ccco1)oc1ccccc12	TrxR1 inh 14µM, RGS4 inh inconclusive
Cc1nnc(SCC2=C(C(=O)O)N3C(=O)C(NC(=O)Cn4nc(C(F)F)cc4C)C3SC2)s1 (stereo unspecified)	TrxR1 inh 45µM
CC(=O)c1cccc(NC(=O)NCc2cccnc2)c1	none (no result: Eya2 phos inh)
Cc1ccc(-n2ccnc(SCC(=O)NCCc3ccccc3)c2=O)cc1F	none
O=C(/C=C/c1cccc([N+](=O)[O-])c1)c1ccco1	TrxR1 inh 18µM
CN(C)CC1(C)Cc2ccsc2C1O (stereo unspecified)	none (no result: Eya2 phos inh)
Cc1ccc(Cl)cc1NC(=O)NCc1cccn1Cc1ccc(F)cc1	none (no result: Eya2 phos inh)
O=C(CC(Nc1ccccc1Cl)C(=O)O)c1ccccc1 (stereo unspecified)	TrxR1 inh 4.5µM, RGS4 inh inconclusive
CCOC(=O)C1=C(Cc2ccc(Cl)cc2)C(=O)c2ccccc2C1=O	TrxR1 inh 10µM, RGS4 inh inconclusive
Nc1cc(OC(=O)c2cccs2)nn1S(=O)(=O)c1ccc(F)cc1	TrxR1 inh 79µM
Nc1c(S(=O)(=O)O)cc(Nc2ccc(Nc3nc(Cl)nc(Nc4ccc(S(=O)(=O)O)cc4)n3)c(S(=O)(=O)O)c2)c2c1C(=O)c1ccccc1C2=O	TrxR1 inh inconclusive, RGS4 inh 19µM, Eya2 phos inh inconclusive (no result: mIDH1 inhibitor)
COc1cc([C@@H]2c3cc4c(cc3[C@H](O)C3COC(=O)[C@@H]32)OCO4)cc(OC)c1OC (stereo partly specified)	none (no result: mIDH1 inhibitor)
CCN(CC)c1ccc(/C=N/Nc2ccccc2)c(O)c1	TrxR1 inh 8.91µM, RGS4 inh inconclusive
O=C(CN1CCCCCC1)Nc1ccccc1[N+](=O)[O-]	none
CCOc1ccc(NC(=O)c2cc3c(=O)n(C)c4ccccc4c3n2C)cc1	TrxR1 inh inconclusive
COc1ccc(C2Nc3cccc4cccc(c34)N2)cc1Br	TrxR1 inh inconclusive
CNc1ccc(Br)cc(C(=O)/C=C/c2ccc(OC)cc2)c1=O	none
CN1c2cccc3cccc(c23)N(C)C1(C)C	none
c1ccc(-c2nc(-c3ccco3)cs2)nc1	TrxR1 inh 18µM, RGS4 inh inconclusive
Cn1c(N)c(C(=O)CCl)c(=O)n(Cc2ccccc2)c1=O	TrxR1 inh 12.6µM
CC(C)N1CCC(N2CCN(C/C=C/c3ccccc3)CC2CCO)CC1 (stereo unspecified)	none
CCOC(=O)c1c2c(n(-c3ccc(OC)cc3)c1C)C(=O)C(=O)c1ccccc1-2	TrxR1 inh inconclusive, RGS4 inh inconclusive, TrxR1 substrate 56µM (no result: Eya2 phos inh)
N#CC(C#N)=Cc1ccc(OC(=O)c2ccccn2)cc1	TrxR1 inh 13µM
COc1cccc(-c2n[nH]c(=S)n2Cc2ccco2)c1	TrxR1 inh 40µM, RGS4 inh inconclusive
CC(NCc1ccc2c(c1)OCO2)C(=O)N1CCc2ccccc21 (stereo unspecified)	none
CC(=O)OCCNc1cc(SC(C)C)c2nonc2c1[N+](=O)[O-]	none
CN(C)c1nc(C#N)nc(N(C)C)n1	none
COC(CN(C(=O)CCl)C(C(=O)NC1CCCC(C)C1C)c1ccc(C)cc1)OC (stereo unspecified)	TrxR1 inh 56µM
COc1ccccc1N1CCN(Cc2ccc(O)c3ncccc23)CC1	none
O=C(O)c1ccccc1NC(=O)C1CCN(S(=O)(=O)c2ccc3c(c2)OCCO3)CC1	none (no result: TrxR1 inh, RGS4 inh, TrxR1 substrate, Eya2 phos inh)
COc1cc2cc(CN(Cc3nnnn3Cc3ccco3)C3CCCCC3)c(=O)[nH]c2cc1OC	TrxR1 inh 11.2µM
O=[N+]([O-])c1cc(S(=O)(=O)N2CCCC2)ccc1O	none
CC(=O)OCON[N+]([O-])=NC(C)C	TrxR1 inh 16µM! (no result: mIDH1 inhibitor, Eya2 phos inh)
CC1CCN(c2ccc(NC(=S)NC(=O)c3ccc(-c4cccc([N+](=O)[O-])c4)o3)cc2)CC1	TrxR1 inh 20µM, RGS4 inh inconclusive
CN(CCO)c1cc(Sc2nc3ccccc3s2)c2nonc2c1[N+](=O)[O-]	TrxR1 inh 0.35µM, RGS4 inh inconclusive
Cc1c(Cl)cccc1NC(CC(=O)c1ccccc1)C(=O)OCC(=O)c1cccs1 (stereo unspecified)	TrxR1 inh 40µM, RGS4 inh inconclusive
O=C1C=CC2(C=C1)O[C@H](Cc1ccccc1)[C@@H](Cc1ccccc1)O2	TrxR1 inh 0.89µM, RGS4 inh inconclusive (no result: Eya2 phos inh)
Nc1ccc(N2CCCCC2)c2nonc12	TrxR1 inh inconclusive, RGS4 inh inconclusive, TrxR1 substrate 50µM
CCCCCCCN1C(Nc2ccccc2)=NC[C@@H]1Cc1ccccc1	none
